A selection: hits, their analogues and other compounds. The true share with any hit is near 9.2%.
ELG1 DNA repair = ELG1-dependent DNA repair inhibition; HEK293T ELG1-luciferase reporter, luminescence, 16 h; DNA damage induced by 5-fluorouridine; Potency, µM (doses to about 46.1 µM), inactives show at the highest dose activity change, negative = inhibition, hits mostly inhibitors; actives 2.3% (n = 330,000); AID 504467; note: % is set by controls: 0 for no effect and ±100 for the full control effect; nearly all actives have a fitted effect of over 55% in size
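Reporter activity after DNA damage by 5-fluorouridine is monitored. Compound-treated cells incubate 16 hr at 37 °C, then ONE-Glo is added for 30 min before luminescence reading.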
Rab9 promoter act = activators of Rab9 promoter | Huh7 Rab9 promoter-luciferase reporter, luminescence, 24 h | actives 2.8% (n = 320,000) | Potency, µM (series often up to 9.22 µM), without a hit: top-dose activation, negative = inhibition, actives largely listed as activators; note: % of control where 0% means no effect; nearly all actives have a fitted effect of over 60% in size
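Quantitative HTS format; Huh7 Rab9-luciferase reporter cells (1500/well) receive compound 2 h post-plating, incubate 24 h at 37 °C, then get luciferase reagent for 10 min before luminescence reading.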
SMN2 splice up = enhancers of SMN2 splice variant expression; HEK293 SMN2-luciferase splicing reporter, luminescence, 30-36 h; Potency, µM (doses to about 46.1 µM), inactives show at the highest dose activity change, positive = activation, usual class: activators; actives 2.8% (n = 210,000); AID 1458; note: % of control where 0% means no effect; nearly all actives have a fitted effect of over 55% in size
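HEK293 cells carry an SMN2 minigene-luciferase reporter in which exon 7 inclusion puts luciferase in frame. Cells were seeded at 2000 cells/well, attached for 10-12 hours, then exposed to compounds for 30-36 hours at 37C before ONE-Glo luminescence.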
FLuc counter = inhibits or activates purified firefly luciferase, miR-21 counter-screen; actives 6.9% (n = 360,000); purified FLuc, Km substrates, luminescence inhibition; Potency, µM (doses to about 57.5 µM), for the others: at the top dose activity change, negative = inhibition, most hits filed as inhibitors; P08659; AID 588342;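 note: plate controls were vehicle for no effect and reference inhibitor for full effect; nearly all actives have a fitted effect of over 55% in size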
Target sequence (P08659 whole entry, looked up): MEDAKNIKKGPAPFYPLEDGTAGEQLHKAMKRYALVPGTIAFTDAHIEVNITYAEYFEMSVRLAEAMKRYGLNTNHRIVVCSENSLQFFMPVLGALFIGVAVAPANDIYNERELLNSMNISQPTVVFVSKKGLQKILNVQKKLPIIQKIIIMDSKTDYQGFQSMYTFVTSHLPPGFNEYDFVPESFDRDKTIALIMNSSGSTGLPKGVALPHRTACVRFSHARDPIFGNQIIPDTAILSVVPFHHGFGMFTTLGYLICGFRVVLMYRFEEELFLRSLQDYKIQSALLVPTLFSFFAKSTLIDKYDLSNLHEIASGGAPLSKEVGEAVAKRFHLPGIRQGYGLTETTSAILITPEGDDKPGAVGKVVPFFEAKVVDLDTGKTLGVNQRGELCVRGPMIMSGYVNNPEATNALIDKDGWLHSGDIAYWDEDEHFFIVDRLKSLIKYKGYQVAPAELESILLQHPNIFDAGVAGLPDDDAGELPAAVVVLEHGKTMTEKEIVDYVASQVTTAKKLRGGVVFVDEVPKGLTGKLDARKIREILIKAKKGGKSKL
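Purified P. pyralis luciferase (10nM final) with 10uM D-luciferin and 10uM ATP (Km levels) in 50mM Tris acetate pH 7.5, 10mM Mg acetate, 0.01% Tween-20, 0.05% BSA; qHTS 6-point titration, ~60 µM downward; luminescence read.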
ELG1 genotoxic = inducers of genotoxicity in HEK293T ELG1-luciferase cells | HEK293T ELG1-luciferase reporter, luminescence, 16 h | Potency, µM (series often up to 46 µM), for the others: at the highest dose activity change, positive = activation, hits mostly activators | actives 1.3% (n = 330,000); note: % of control where 0% means no effect; nearly all actives have a fitted effect of over 60% in size
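HEK293T cells expressing luciferase-tagged ELG1 were treated with compound or DMSO for 16 hr at 37°C. Luciferase activity was then read after 30 min with ONE-Glo at room temperature; rising signal flags genetic stress.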
NPC1 prom act = NPC1 promoter activation; Huh7 NPC1 promoter luciferase reporter, 24 h; Potency, µM (top dose mostly 9.22 µM), without a hit: at the top dose activation, actives largely listed as activators; actives 2.4% (n = 320,000); AID 485313; note: % of control where 0% means no effect; nearly all actives have a fitted effect of over 60% in size
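NPC1 promoter–luciferase Huh7 cells; 24 h compound; luminescence.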
The depositor's hits bear a star; ? = inconclusive; · = no result shown; [ ] = another dose, or the depositor's remark. Calls come from the whole dose curve; as a rule, active = well fitted curve in the direction sought with a large enough effect; inconclusive = small, poorly fitted or top-dose-only effect, or another doubt; inactive = no such curve, though single readings can be large; an effect the other way counts as inactive or inconclusive. Potency is the fitted concentration of half-maximal effect.

SMILES | ELG1 DNA repair | Rab9 promoter act | SMN2 splice up | FLuc counter | ELG1 genotoxic | NPC1 prom act
Fc1ccc(/C=N/NC2=Nc3cccc4cccc2c34)cc1 | ? | 1.6µM* | 11µM* | 1.7µM* | 12µM* | 1.6µM*
O=C1CCCC/C1=C\Nc1ccccc1C(=O)O | -2% | 2% | -6% | -14% | 3% | -3%
COc1cccc(C(C)NC(=O)C2CCCC2)c1 (stereo unspecified) | -13% | 8% | · | 0% | -2% | -5%
COc1ccc(NC(=O)c2cc(-c3ccccc3)nc3c2c(C)nn3-c2ccccc2)c(OC)c1 | -27% | -1% | -6% | -1% | -2% | -10%
COc1cc(NC(C)=O)ccc1NC(=O)c1cc2ccccc2o1 | ? | ? | · | 3% | ? | ?
O=C(NN1C(=O)/C(=C/C=C/c2ccccc2)SC1=S)c1ccncc1 | 1% | 3% | -20% | 13µM* | -5% | -7%
CCOC(=O)c1sc2nc(-c3ccccc3)ccc2c1N | ? | 0.28µM* | 0.79µM* | 0.19µM* | 0.52µM* | 0.35µM*
CN(CC(=O)Nc1ccc(F)c(F)c1F)C(=O)c1cc(-c2ccncc2)nc2ccccc12 | 23µM* | -5% | · | 2% | -7% | -1%
C=CCn1c(O)c(N=NC(=S)Nc2ccccc2F)c2ccccc21 | 6.5µM* | -7% | -62% | 4% | -1% | -2%
N#C/C(=N\Nc1ccc(F)cc1)C(=N)N1CCCCC1 | ? | 0.63µM* | · | 3µM* | 1.6µM* | 0.56µM*
COc1ccc(NC(=O)c2sc3nc(N4CCOCC4)c4c(c3c2N)CC(C)(C)OC4)c(OC)c1 | ? | -8% | · | 0% | 4% | -6%
COc1ccc(C(=O)NCCSc2ccccc2)cc1 | ? | 0.35µM* | 2.8µM* | 1.5µM* | 2.6µM* | 0.35µM*
Cc1cc(C)c(S(=O)(=O)Nc2cc(SCC(=O)O)c(O)c3ccccc23)cc1C | -7% | 5% | -115% | ? | -10% | 8%
Cn1cccc1/C=C1\SC(=Nc2ccccc2)NC1=O | ? | 22% | · | 9.5µM* | 23µM* | -18%
Cc1cccc(C(=O)Nc2sc3c(c2C(=O)Nc2ccccc2)CCC3)c1 | · | · | -12% | ? | · | ·
O=C(COC(=O)c1c2c(nc3ccccc13)/C(=C\c1cccs1)CCC2)Nc1ccccc1 | 15µM* | -33% | -54% | 3% | -13% | -31%
COc1cc(OC)c(NC(=O)N2CCOc3ccc(C)cc32)cc1Cl | · | · | · | -4% | · | ·
CCOc1ccc(Nc2nc(Cc3nnc(SCC(N)=O)o3)cs2)cc1 | 6% | -1% | -13% | 15µM* | 5% | -2%
Nc1nnc(-c2ccc(F)cc2)s1 | ? | 5% | 6% | ? | 4% | -2%
COc1cc(C(=O)Nc2ccc3c(c2)ncn3C(C)(C)C)cc(OC)c1OC | ? | 17% | · | ? | 16% | 3%
O=C(N/N=C/c1coc2ccccc2c1=O)c1ccccc1 | -12% | -6% | -4% | 17µM* | -4% | -3%
O=C(Nc1ccc(N2CCOCC2)c(Cl)c1)c1cccnc1 | 25% | 25% | ? | ? | 21µM* | 26%
COC(=O)c1cccc(NC(=O)Nc2ccc(Cl)c(Cl)c2)c1 | ? | 3.5µM* | -27% | 15µM* | 1% | ?
CCOC(=O)N1CCN(C(=O)C(NC(=O)c2ccc(C(C)(C)C)cc2)C(C)C)CC1 (stereo unspecified) | ? | -1% | · | 3% | -1% | -9%
COc1cc(C)ccc1OCc1cc(C(=O)N2CCCCCCC2)no1 | ? | 4.5µM* | · | 21µM* | ? | ?
SMILES | ELG1 DNA repair | Rab9 promoter act | SMN2 splice up | FLuc counter | ELG1 genotoxic | NPC1 prom act
COC(=O)CC1(c2ccccc2)C(=O)c2ccccc2C1=O | 0% | 0% | 0% | 6% | 2% | -2%
COc1ccc(CNC(=O)COC(=O)c2n[nH]c3ccccc23)cc1 | -21% | -1% | -10% | 6% | -2% | -3%
Cc1nn2c(-c3ccccc3)ccnc2c1-c1ccccc1 | ? | ? | -21% | 5.4µM* | ? | ?
Cc1noc(C)c1COc1ccccc1C(=O)N1CCN(c2cccc(Cl)c2)CC1 | 9.2µM* | -11% | · | -5% | 0% | -21%
O=C(Nc1ccccc1)OCc1cncs1 | ? | 20% | 9% | -11% | 8% | 6%
Cc1nc(SCc2ccccc2)nc2c1CCC2 | ? | ? | 11µM* | 17µM* | ? | ?
O=C(N/N=C/c1ccc(F)cc1)c1cccc(NC(=O)c2ccccc2Cl)c1 | 0% | 6% | · | 9.5µM* | 2% | 0%
CCOC(=O)c1c(C)c(C(=O)NCCc2ccccc2)c(C)n1C | ? | 3.5µM* | 16µM* | ? | ? | ?
COc1ccsc1C(=O)N1CCN(Cc2ccc3c(c2)OCO3)CC1 | ? | -5% | -13% | 0% | 1% | 1%
CCOc1ccc(C2CC(c3c(O)n(C4CCCCC4)c(=O)[nH]c3=O)=Nc3ccccc3S2)cc1 (stereo unspecified) | · | · | · | -13% | · | ·
CCOC(=O)c1c(NC(=O)c2ccco2)sc(C(=O)N2CCCC2)c1C | ? | -1% | 24% | -1% | -6% | 2%
Cc1ccc(NC(=O)c2sc3ccccc3c2Cl)cc1 | · | · | 8.9µM* | 1.2µM* | · | ·
COc1ccc(O)c(-c2cc(-c3ccc(F)cc3)n[nH]2)c1 | ? | ? | · | 15µM* | ? | 4.5µM*
Cc1ccc(NC(=O)c2ccc(OC(F)F)cc2)cc1S(=O)(=O)N(C)C | ? | 0% | -55% | 9.5µM* | 1% | 8%
O=CN1CCN(C[C@H](O)CN2CCCCC2)CC1 | · | · | 0%[9.22 µM] | · | · | ·
COc1ccc(C(=O)NC(=S)Nc2cccc(NC(=O)c3ccco3)c2)cc1[N+](=O)[O-] | ? | -2% | -4% | 1% | 5% | 3%
Cc1c(C(=O)Nc2ccccn2)oc2ccccc12 | ? | ? | 25µM* | 4.3µM* | ? | ?
Cc1csc(NC(=O)c2ccccc2)n1 | ? | 3.5µM* | · | 9.5µM* | ? | 4µM*
O=C(OC1CCCCC1=O)c1cc(S(=O)(=O)N2CCOCC2)ccc1F (stereo unspecified) | 24% | -1% | · | 5% | 2% | 1%
Cc1ccc(-c2cc(-c3cccc(F)c3)n[nH]2)c(O)c1 | ? | 4µM* | 14µM* | ? | ? | ?
COc1cccc(/C=C2\SC(=O)N(CC(=O)NCCCn3ccnc3)C2=O)c1 | ? | -1% | · | 24µM* | 5% | 3%
COc1ccc(NC(=O)CN(C)C(=O)c2ccc(S(=O)(=O)Nc3ccccc3F)cc2)cc1 | 18% | -5% | · | 13µM* | 23% | 2%
CSc1ccc(CCNC(=O)C(C)n2nc(C)c3sc4ccccc4c3c2=O)cc1 (stereo unspecified) | · | · | · | 13µM* | · | ·

Source: PubChem BioAssay
